In ChEMBL document CHEMBL1157539, “Thousands of chemical starting points for antimalarial lead identification” (Nature, 2010):

system: Plasmodium falciparum; assay: GSK_TCMDC: Inhibition of Plasmodium falciparum 3D7 in whole red blood cells, using parasite LDH activity as an index of growth. Test compounds present at 2uM; assay type: functional

Compound | Inhibition [%]
COc1cc2nccc(Nc3ccc4c(cnn4Cc4ccccc4F)c3)c2cc1OC.Cl | 100
CN1CCCC1CCCOC(=O)c1ccc(N)cc1 (configuration not stated) | 100
CCc1ccc(N2C(N)=NC(N)=NC2(C)C)cc1.Cl | 94
COc1ccc(-c2cc(C(F)(F)F)n3ncc(C(=O)Nc4cc(C)ccc4O)c3n2)cc1OC | 100
O=C(Nc1ccccc1)Nc1cccc(-c2cc(CNCCc3ccccc3)sc2-c2ccncc2)c1 | 100
COc1ccc2c(c1)Nc1ccc(Cl)cc1C2N.O=S(=O)(O)O (configuration not stated) | 100
Cc1nc(N)nc(N)c1CCCOc1ccc(Br)cc1 | 97
C=CCOc1ccc(CNC2CCN(Cc3ccccc3)CC2)cc1Br.O=C(O)C(=O)O | 92
O=C(NCC1CC1)C1CCN(C(c2ccccc2)c2nc3ccccc3s2)CC1 (configuration not stated) | 92
N#Cc1ccc(C(=O)Nc2cccc(-c3ccc(CN4CCCC4)cc3)c2)cc1.O=C(O)C(F)(F)F | 99
COc1ccc(Nc2cc(C)nc(Nc3ccc(NC(C)=O)cc3)n2)cc1 | 98
Cc1ccccc1C1CCN(C2CCC(NC(=O)/C=C/c3ccc(C#N)cc3)CC2)CC1 (configuration not stated) | 87
Cl.N[C@@H](CCNCc1ccc(-c2cccnc2)cc1)Cc1ccc(F)c(F)c1 | 98
Cn1c(NC(=O)CCCCCNC(=O)c2ccc(O)c(-c3ccc(Cl)c(Cl)c3)c2)nc2ccccc21 | 100
CC(C)CN(C)c1ncnc2c1nc(-c1cncc(C#N)c1)n2CCNCc1ccccc1.O=C(O)C(F)(F)F | 86
CC(=O)c1ccc2cc(C(=O)NC3CCC(CCN4CCc5ccc(-c6noc(C)n6)cc5CC4)CC3)[nH]c2c1.Cl (configuration not stated) | 81
COC(=O)c1ccc2nc(-c3ccc(C(=O)NCc4ccc(Cl)c(Cl)c4)cc3)[nH]c2c1 | 95
COCCNC(=O)C1CCN(C(c2ccc(Cl)cc2)c2ccc(Cl)cc2)CC1 | 86
O=C(O)C(F)(F)F.c1ccc2[nH]c(-c3ccc(-c4ccc(CNC5CC5)cc4)s3)nc2c1 | 91
N=C(N)NCCN(Cc1ccccc1)c1ccc(Cl)cc1 | 100
Cc1ccc(O)cc1C[C@@H]1C(=O)CC[C@@]2(C)[C@H]1CC[C@]2(C)O | 96
COCCNCc1cccc(-c2ccc3c(Nc4ccc(Oc5ccccc5)cc4)ccnc3c2)c1 | 100
COc1ccc(Nc2nccc(NCCNC(=O)Nc3ccccc3F)n2)cc1 | 85
COc1ccc(CNc2ccnc3cc(OC)ccc23)cc1 | 100
O=C(Nc1ccc(Cn2nc(Cl)c(N3CCCNCC3)cc2=O)cc1)Nc1ccc(-c2ccccc2)cc1.O=C(O)C(F)(F)F | 87
CC1CN(c2ncc(-c3ccc(CNC4Cc5ccccc5C4)cc3)cn2)CC(C)N1.O=CO (configuration not stated) | 85
CN1CCC(C(=O)Nc2cccc(-c3ccc(-c4nc5cc(F)ccc5[nH]4)cc3)c2)CC1 | 100

system: Plasmodium falciparum; assay: GSK_TCMDC: Inhibition of Plasmodium falciparum Dd2 in whole red blood cells, using parasite LDH activity as an index of growth. Test compounds present at 2uM; assay type: functional

Compound | Inhibition [%]
Cc1cc(Nc2cccc(C(F)(F)F)c2)nc(NCc2ccccc2)n1 | 95
O=C(Nc1ccc(Cl)cc1)N[C@H]1CCN(Cc2ccc(OCCCN3CCCCC3)cc2)C1 | 0
CC(C)C(C(=O)n1cc2c(ccc3nc(N)nc(N)c32)n1)C(C)C | 49
CN1CCc2cc(O)c(NS(=O)(=O)c3ccc(-c4ccc(Cl)cc4)cc3)cc2CC1.Cl | 3
Nc1ccc(-c2cnc3[nH]cc(-c4ccc(C(=O)O)cc4)c3c2)cn1.O=C(O)C(F)(F)F | 99
CCN(CC)CCN(Cc1ccc(-c2ccc(C(F)(F)F)cc2)cc1)C(=O)Cn1c(CCc2ccc(F)c(F)c2)nc(=O)c2ccccc21.O=C(O)C(O)C(O)C(=O)O | 62
CCCC(C)c1ccc(N2C(N)=NC(N)=NC2(C)C)cc1.Cl (configuration not stated) | 7
Cc1[nH]c(C)c(-c2ccc(-c3ccccc3)nc2)c(=O)c1Br | 95
O=C(O)C(F)(F)F.O=S(=O)(NCCN1CCCC1)c1ccc(-c2ccc(CNC3Cc4ccccc4C3)cc2)cc1F | 75
COc1ccc2nc(-c3cc(-c4ccc(NC(=O)C(C)C)cc4)cnc3N)[nH]c2c1 | 47
CC(C)(C)NCCN(Cc1ccc(-c2ccc(C(F)(F)F)cc2)cc1)C(=O)Cn1c(CCc2cccc(F)c2F)nc(=O)c2c1CCC2.O=C(O)C(O)C(O)C(=O)O | 48
COc1cc(Nc2nccc(N3CCC(NC(=O)Nc4ccc5c(c4)OCO5)C3)n2)cc(OC)c1OC (configuration not stated) | 74
C=CC[C@H](C[C@H](O)[C@H](Cc1ccccc1)NC(=O)c1nn(-c2ccccc2)nc1C)C(=O)NC1CCCCC1 | 3
COc1cc2nccc(Nc3ccc4c(cnn4Cc4ccccc4F)c3)c2cc1OC.Cl | 91
CN1CCCC1CCCOC(=O)c1ccc(N)cc1 (configuration not stated) | 2
CCc1ccc(N2C(N)=NC(N)=NC2(C)C)cc1.Cl | 0
COc1ccc(-c2cc(C(F)(F)F)n3ncc(C(=O)Nc4cc(C)ccc4O)c3n2)cc1OC | 100
O=C(Nc1ccccc1)Nc1cccc(-c2cc(CNCCc3ccccc3)sc2-c2ccncc2)c1 | 84
COc1ccc2c(c1)Nc1ccc(Cl)cc1C2N.O=S(=O)(O)O (configuration not stated) | 99
Cc1nc(N)nc(N)c1CCCOc1ccc(Br)cc1 | 5

Compound | Inhibition [%]
C=CCOc1ccc(CNC2CCN(Cc3ccccc3)CC2)cc1Br.O=C(O)C(=O)O | 8
O=C(NCC1CC1)C1CCN(C(c2ccccc2)c2nc3ccccc3s2)CC1 (configuration not stated) | 49
N#Cc1ccc(C(=O)Nc2cccc(-c3ccc(CN4CCCC4)cc3)c2)cc1.O=C(O)C(F)(F)F | 0
COc1ccc(Nc2cc(C)nc(Nc3ccc(NC(C)=O)cc3)n2)cc1 | 31
Cc1ccccc1C1CCN(C2CCC(NC(=O)/C=C/c3ccc(C#N)cc3)CC2)CC1 (configuration not stated) | 13
Cl.N[C@@H](CCNCc1ccc(-c2cccnc2)cc1)Cc1ccc(F)c(F)c1 | 57
Cn1c(NC(=O)CCCCCNC(=O)c2ccc(O)c(-c3ccc(Cl)c(Cl)c3)c2)nc2ccccc21 | 55
CC(C)CN(C)c1ncnc2c1nc(-c1cncc(C#N)c1)n2CCNCc1ccccc1.O=C(O)C(F)(F)F | 2
CC(=O)c1ccc2cc(C(=O)NC3CCC(CCN4CCc5ccc(-c6noc(C)n6)cc5CC4)CC3)[nH]c2c1.Cl (configuration not stated) | 45
COC(=O)c1ccc2nc(-c3ccc(C(=O)NCc4ccc(Cl)c(Cl)c4)cc3)[nH]c2c1 | 3
COCCNC(=O)C1CCN(C(c2ccc(Cl)cc2)c2ccc(Cl)cc2)CC1 | 73
O=C(O)C(F)(F)F.c1ccc2[nH]c(-c3ccc(-c4ccc(CNC5CC5)cc4)s3)nc2c1 | 19
N=C(N)NCCN(Cc1ccccc1)c1ccc(Cl)cc1 | 99
Cc1ccc(O)cc1C[C@@H]1C(=O)CC[C@@]2(C)[C@H]1CC[C@]2(C)O | 0
COCCNCc1cccc(-c2ccc3c(Nc4ccc(Oc5ccccc5)cc4)ccnc3c2)c1 | 99
COc1ccc(Nc2nccc(NCCNC(=O)Nc3ccccc3F)n2)cc1 | 4
COc1ccc(CNc2ccnc3cc(OC)ccc23)cc1 | 74
O=C(Nc1ccc(Cn2nc(Cl)c(N3CCCNCC3)cc2=O)cc1)Nc1ccc(-c2ccccc2)cc1.O=C(O)C(F)(F)F | 36
CC1CN(c2ncc(-c3ccc(CNC4Cc5ccccc5C4)cc3)cn2)CC(C)N1.O=CO (configuration not stated) | 78
CN1CCC(C(=O)Nc2cccc(-c3ccc(-c4nc5cc(F)ccc5[nH]4)cc3)c2)CC1 | 51
